High-throughput results as filed in PubChem BioAssay.
Sampled rows, rich in hits. Any-hit rate of the full collection: about 8%.
KB-3-1 tox = qHTS assay for MDR1-selective chemotherapeutics: Primary screen using the parental adenocarcinoma cell KB-3-1. KB-3-1 viability, CellTiter-Glo ATP luminescence, 72 h. Potency, µM (series often up to 46.1 µM), usual class: cytotoxic. 1.4% of 400,000 active; note: % is set by controls: 0 for no effect and ±100 for the full control effect; nearly all actives have a fitted effect of over 60% in size
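Viability of parental KB-3-1 cells, measured by CellTiter-Glo luminescence, followed a 72 h incubation at 37 °C with pinned compounds in phenol-red-free DMEM containing 10% FBS.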
HT1080-NT tox = qHTS for induction of synthetic lethality in tumor cells producing 2HG: qHTS for the HT-1080-NT fibrosarcoma cell line. HT-1080-NT fibrosarcoma viability, CellTiter-Glo ATP luminescence, 48 h. Potency, µM (series often up to 46.1 µM), for the others: at the top dose activity, negative = less viability, actives largely listed as cytotoxic. 1.6% of 360,000 active;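 note: NT is the 2HG producing partner of a matched IDH1 knockdown line; 0% = DMSO-treated cells and -100% = media-only wells without cells; nearly all actives have a fitted effect of over 55% in size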
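A 48-hour cytotoxicity screen used HT-1080-NT cells plated 2 hours before compound delivery. ATP-based CellTiter-Glo luminescence measured viability, normalized to DMSO and no-cell controls.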
KB-V1 MDR tox = qHTS assay for MDR1-selective chemotherapeutics: Primary screen using the drug-selected MDR subline cells KB-V1 | Potency, µM (highest dose often 46.1 µM), hits mostly cytotoxic | AID 1347076, 2019 | 3.4% of 400,000 active | KB-V1 MDR cells viability, CellTiter-Glo, 72 h; note: % is set by controls: 0 for no effect and ±100 for the full control effect; nearly all actives have a fitted effect of over 60% in size
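Cytotoxicity via CellTiter-Glo luminescence after 72 h compound exposure at 37 degrees C. Cells: drug-selected KB-V1 line, DMEM phenol-red free plus 10% FBS. Compounds tested at multiple concentrations; normalized data fitted to concentration-effect curves.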
SW480 rereplic = A quantitative high throughput screen for small molecules that induce DNA re-replication in SW480 colon adenocarcinoma cells | AID 624297, 2012 | 1.8% of 340,000 active | SW480 DNA re-replication, Hoechst DNA content imaging, 48 h | Potency, µM (titrated, usually from 46.1 µM), without a hit: top-dose re-replication activation, hits mostly activators; note: % of control where 0% means no effect; nearly all actives have a fitted effect of over 55% in size
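Treated cells incubate 48 hr (37 C, 5% CO2), are stained 40 min with Hoechst, and nuclear fluorescence is enumerated; a rise in nuclei with high DNA signal marks re-replication.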
HT1080 IDH1KD tx = qHTS for induction of synthetic lethality in tumor cells producing 2HG: qHTS for the HT-1080-IDH1KD cell line. 2% of 360,000 active. Potency, µM (series often up to 46.1 µM), inactives show at the highest dose activity, negative = toxicity, actives largely listed as cytotoxic. AID 686971, 2013. HT-1080 IDH1 knockdown viability, ATP luminescence, 48 h;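 note: 0% = DMSO wells and -100% = cell-free medium wells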
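Using the IDH1-knockdown HT-1080 line run in the same batch and compound series as the NT line, viability after 48 h at 37 °C was determined by CellTiter-Glo luminescence and expressed as % activity.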
MCF10A rerep = A quantitative high throughput screen for small molecules that induce DNA re-replication in MCF 10a normal breast cells. MCF 10A DNA re-replication, Hoechst nuclear intensity, 48 h. Potency, µM (highest dose often 46.1 µM), without a hit: at the top dose activity, positive = re-replication, actives largely listed as activators. 2.9% of 350,000 active; note: % of control where 0% means no effect; nearly all actives have a fitted effect of over 50% in size
* = called active by the depositor; i = inactive; ? = inconclusive; . = not tested or not shown. Calls come from the whole dose curve; as a rule, active = well fitted curve in the direction sought with a large enough effect; inconclusive = small, poorly fitted or top-dose-only effect, or another doubt; inactive = no such curve, though single readings can be large; an effect the other way counts as inactive or inconclusive. Potency is the fitted concentration of half-maximal effect.

SMILES	KB-3-1 tox	HT1080-NT tox	KB-V1 MDR tox	SW480 rereplic	HT1080 IDH1KD tx	MCF10A rerep
COC(=O)c1ccccc1NC(=O)N1CCC(n2c(C)nc3cccnc32)CC1	i	.	i	.	.	.
COC(=O)c1sc2ccccc2c1-n1cccc1C(=O)C(=O)Nc1ccc(Cl)cc1	?	-2%	12µM*	5%	0%	2%
CC(=O)NC(Cc1ccc(O)cc1)C(=O)NCC(N)C(=O)c1ccccc1 (centres undefined)	.	6%	.	.	9%	.
Cc1cccc(Cn2c(SCc3ccc(C(=O)NCc4ccccc4F)cc3)nc3cccnc32)c1	?	.	15µM*	.	.	.
CCOc1cc(/C=C2/SC(=S)NC2=O)ccc1OC(=O)c1ccco1	i	12µM*	i	?	?	?
Cn1c(CCN2CCCC2)nc2cc(NS(=O)(=O)c3ccc(Cl)cc3)ccc21	?	-19%	i	21µM*	?	?
Cc1ccc(C(=O)Nc2cc3c(cc2Cl)OCCCO3)cc1	i	5%	i	-4%	7%	-4%
CCn1c(=O)c2cc(C(=O)NCCCN3CCN(c4ccc(F)cc4)CC3)sc2c2ccccc21	i	.	i	.	.	.
Cn1c(-c2c(N)n(-c3ccccc3)c3nc4ccccc4nc23)nc2ccccc21	i	-13%	?	15µM*	-17%	8.2µM*
COc1ccc(-n2c(-c3ccc(Cl)cc3)c[n+]3c2CCCCC3)cc1	i	?	i	-29%	?	-6%
CC(C)(C)OC(=O)N1CCC(c2c(C(=O)NCCN3CCOCC3)cnn2-c2ccc(F)cc2)CC1	i	.	i	.	.	.
CCN(CC(O)CON=C1c2ccccc2-c2ccccc21)S(=O)(=O)c1ccc(Cl)cc1 (centres undefined)	?	-13%	?	24%	-18%	?
COC(=O)c1sc2cccc(F)c2c1S(=O)(=O)N1CCN(c2cccc(C)c2)C(C)C1 (centres undefined)	i	.	?	.	.	.
CCS(=O)(=O)N1CC(=O)N(c2ccc(Cl)cc2C)C(C)(C(=O)NC2CCCCCC2)C1 (centres undefined)	i	.	i	.	.	.
CCn1c(SCC(=O)NCCc2ccccc2)nnc1-c1cccs1	i	-4%	21µM*	-10%	5%	1%
CCOC(=O)c1c(C)[nH]c(C(=O)N/N=C/c2ccc(Br)cc2)c1C	?	0.15µM*	i	0.73µM*	0.092µM*	?
Cc1nn(-c2ccc(F)cc2)c(-n2cccc2)c1C(=O)N1CCN(c2ccccc2F)CC1	?	.	10µM*	.	.	.
Cc1cccnc1Sc1c([N+](=O)[O-])ncn1C	i	0%	i	-6%	?	-1%
O=C(NNC(=O)c1ccccc1O)c1ccc(S(=O)(=O)Nc2ccccc2F)cc1	?	23µM*	i	36%	?	?
CC(=O)NC1=C(C#N)CCC1	?	.	i	.	.	.
CC(C)c1ccc(/C=C/C(=O)Nc2ccc(CN3CCOCC3)cc2)cc1	?	?	16µM*	?	?	13µM*
C=CCn1c(O)c(N=NC(=S)Nc2cccc(C)c2)c2ccccc21	?	-6%	2.9µM*	?	?	-26%
CC(NC(=O)c1cc(COc2ccc3ncccc3c2)on1)c1ccc(F)cc1 (centres undefined)	?	-22%	i	2%	?	7%
COc1ccccc1NS(=O)(=O)c1cc([N+](=O)[O-])ccc1N/N=C/c1c(C)[nH]c2ccccc12	i	-25%	i	12%	-14%	?
